Test results published in PMC7862700, “An all-to-all approach to the identification of sequence-specific readers for epigenetic DNA modifications on cytosine”.

Tests used:
Assay in all cases: DAPPL (digital affinity profiling via proximity ligation, sequencing); 10 mM Tris-HCl pH 7.5, 50 mM NaCl, 1 mM DTT, 4% glycerol, room temperature, 30 min; GST-TFs on glutathione beads, 16-mer random dsDNA library, 0.1% formaldehyde crosslink after washing; high values mean tight binding
[1] = target: T1, FLI1 (Homo sapiens, UniProt Q01543 1-452); settings: protein: recombinant; tags: N-terminal GST; dsDNA, one strand shown
T1 sequence: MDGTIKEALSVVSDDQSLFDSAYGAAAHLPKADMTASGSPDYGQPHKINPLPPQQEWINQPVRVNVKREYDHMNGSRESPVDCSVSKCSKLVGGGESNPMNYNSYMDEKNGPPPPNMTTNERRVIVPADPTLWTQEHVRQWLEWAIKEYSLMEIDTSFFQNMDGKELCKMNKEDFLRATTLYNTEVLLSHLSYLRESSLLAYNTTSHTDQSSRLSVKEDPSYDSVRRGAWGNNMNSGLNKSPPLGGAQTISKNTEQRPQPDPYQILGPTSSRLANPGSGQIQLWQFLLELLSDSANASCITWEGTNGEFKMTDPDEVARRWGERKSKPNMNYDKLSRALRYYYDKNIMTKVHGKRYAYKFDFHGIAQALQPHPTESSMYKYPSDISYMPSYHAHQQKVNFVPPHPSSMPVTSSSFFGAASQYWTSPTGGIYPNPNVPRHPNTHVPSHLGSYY
In short: (§1)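 GST fusions of human transcription factors were expressed in yeast and captured with glutathione beads. Once given DNA barcodes and pooled alongside a tag-only sample, they were incubated for 30 min at room temperature with 200 nmole of a random double-stranded 16-mer DNA library in Tris/NaCl/DTT/glycerol buffer, then washed, crosslinked (0.1% formaldehyde), proximity-ligated, PCR-amplified and sequenced on an Illumina NextSeq500. The binding signal of each hexamer is its read frequency for a factor divided by its frequency for the tag-only sample.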

[2] = target: T2, ELK1 (Homo sapiens, UniProt P19419 1-428); settings: protein: recombinant; tags: N-terminal GST; dsDNA, one strand shown
T2 sequence: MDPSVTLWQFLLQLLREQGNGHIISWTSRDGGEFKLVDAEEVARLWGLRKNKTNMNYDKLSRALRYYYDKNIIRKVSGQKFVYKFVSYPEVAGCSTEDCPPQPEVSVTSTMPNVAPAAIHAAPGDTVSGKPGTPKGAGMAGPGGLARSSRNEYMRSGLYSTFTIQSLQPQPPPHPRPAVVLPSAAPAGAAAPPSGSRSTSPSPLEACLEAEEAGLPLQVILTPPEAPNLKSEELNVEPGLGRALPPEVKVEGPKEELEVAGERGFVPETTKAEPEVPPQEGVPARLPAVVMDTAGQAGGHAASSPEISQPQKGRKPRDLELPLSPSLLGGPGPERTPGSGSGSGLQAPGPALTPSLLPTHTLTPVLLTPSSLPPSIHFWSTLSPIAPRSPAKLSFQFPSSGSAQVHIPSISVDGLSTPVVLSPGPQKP
In short: as §1

[3] = target: T3, GABPA (Homo sapiens, UniProt Q06546 1-454); settings: protein: recombinant; tags: N-terminal GST; dsDNA, one strand shown
T3 sequence: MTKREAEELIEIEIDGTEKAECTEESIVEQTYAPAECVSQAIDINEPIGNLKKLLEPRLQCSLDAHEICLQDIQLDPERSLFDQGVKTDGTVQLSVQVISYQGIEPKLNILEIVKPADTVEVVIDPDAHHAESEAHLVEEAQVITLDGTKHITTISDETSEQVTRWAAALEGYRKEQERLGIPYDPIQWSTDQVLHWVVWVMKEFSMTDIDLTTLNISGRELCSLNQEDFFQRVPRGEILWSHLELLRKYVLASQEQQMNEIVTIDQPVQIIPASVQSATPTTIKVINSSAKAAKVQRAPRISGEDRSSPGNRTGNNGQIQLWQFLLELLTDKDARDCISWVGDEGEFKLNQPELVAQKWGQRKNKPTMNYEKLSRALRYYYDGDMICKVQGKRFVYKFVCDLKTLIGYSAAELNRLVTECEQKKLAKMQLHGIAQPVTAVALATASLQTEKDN
In short: as §1

[4] = target: T4, ERG (Homo sapiens, UniProt P11308 1-479); settings: protein: recombinant; tags: N-terminal GST; dsDNA, one strand shown
T4 sequence: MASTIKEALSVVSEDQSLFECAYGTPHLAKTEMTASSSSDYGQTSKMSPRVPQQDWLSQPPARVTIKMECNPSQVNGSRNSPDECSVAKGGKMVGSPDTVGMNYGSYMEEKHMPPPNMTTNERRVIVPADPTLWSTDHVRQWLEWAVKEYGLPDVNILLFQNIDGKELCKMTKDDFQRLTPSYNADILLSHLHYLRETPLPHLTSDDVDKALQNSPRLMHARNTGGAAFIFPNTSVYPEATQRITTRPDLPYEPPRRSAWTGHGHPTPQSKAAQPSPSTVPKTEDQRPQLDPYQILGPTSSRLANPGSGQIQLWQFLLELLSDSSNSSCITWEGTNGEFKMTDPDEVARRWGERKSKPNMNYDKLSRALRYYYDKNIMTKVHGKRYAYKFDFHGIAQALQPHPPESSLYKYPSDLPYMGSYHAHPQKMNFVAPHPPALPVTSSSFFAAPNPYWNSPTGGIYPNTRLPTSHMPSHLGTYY
In short: as §1

[5] = target: ELF1 (Homo sapiens, UniProt P32519 1-619); settings: protein: recombinant; tags: N-terminal GST; dsDNA, one strand shown
In short: as §1

[6] = target: T5, EHF (Homo sapiens, UniProt Q9NZC4 1-300); settings: protein: recombinant; tags: N-terminal GST; dsDNA, one strand shown
T5 sequence: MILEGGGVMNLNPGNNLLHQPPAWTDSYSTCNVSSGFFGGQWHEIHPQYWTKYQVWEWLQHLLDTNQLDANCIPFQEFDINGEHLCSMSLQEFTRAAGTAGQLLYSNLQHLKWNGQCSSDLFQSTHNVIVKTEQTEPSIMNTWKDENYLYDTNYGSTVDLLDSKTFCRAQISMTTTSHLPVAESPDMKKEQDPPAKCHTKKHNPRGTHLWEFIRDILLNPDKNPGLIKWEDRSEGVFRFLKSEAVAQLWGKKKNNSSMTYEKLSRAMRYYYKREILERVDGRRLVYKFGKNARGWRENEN
In short: as §1

[7] = target: SPI1 (Homo sapiens, UniProt P17947 1-270); settings: protein: recombinant; tags: N-terminal GST; dsDNA, one strand shown
In short: as §1

[8] = target: SPIB (Homo sapiens, UniProt Q01892 1-262); settings: protein: recombinant; tags: N-terminal GST; dsDNA, one strand shown
In short: as §1

[9] = target: T6, ELK3 (Homo sapiens, UniProt P41970 1-407); settings: protein: recombinant; tags: N-terminal GST; dsDNA, one strand shown
T6 sequence: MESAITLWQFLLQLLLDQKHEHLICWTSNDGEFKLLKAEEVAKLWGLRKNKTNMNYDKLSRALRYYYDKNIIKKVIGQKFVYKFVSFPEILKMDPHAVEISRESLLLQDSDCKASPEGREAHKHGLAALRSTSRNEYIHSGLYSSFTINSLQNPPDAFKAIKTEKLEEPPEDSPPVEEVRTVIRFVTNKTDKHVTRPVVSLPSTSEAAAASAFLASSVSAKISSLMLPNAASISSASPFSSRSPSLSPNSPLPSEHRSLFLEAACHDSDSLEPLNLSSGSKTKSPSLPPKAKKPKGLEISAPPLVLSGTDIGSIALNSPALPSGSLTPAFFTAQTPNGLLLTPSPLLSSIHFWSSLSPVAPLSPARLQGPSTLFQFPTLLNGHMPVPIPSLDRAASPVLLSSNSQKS
In short: as §1

[10] = target: T7, FEV (Homo sapiens, UniProt Q99581 1-238); settings: protein: recombinant; tags: N-terminal GST; dsDNA, one strand shown
T7 sequence: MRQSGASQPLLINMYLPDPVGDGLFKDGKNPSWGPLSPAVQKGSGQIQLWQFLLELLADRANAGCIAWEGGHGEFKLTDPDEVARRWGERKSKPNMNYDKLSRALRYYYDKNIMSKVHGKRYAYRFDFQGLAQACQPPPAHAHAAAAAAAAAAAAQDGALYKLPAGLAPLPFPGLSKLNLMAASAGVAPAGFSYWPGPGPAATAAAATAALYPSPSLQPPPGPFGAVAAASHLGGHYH
In short: as §1

[11] = target: ETV5 (Homo sapiens, UniProt P41161 1-510); settings: protein: recombinant; tags: N-terminal GST; dsDNA, one strand shown
In short: as §1

[12] = target: HSF1 (Homo sapiens, UniProt Q00613 1-529); settings: protein: recombinant; tags: N-terminal GST; chain copies: 3; dsDNA, one strand shown
In short: as §1

[13] = target: T8, SPIC (Homo sapiens, UniProt Q8N5J4 1-248); settings: protein: recombinant; tags: N-terminal GST; dsDNA, one strand shown
T8 sequence: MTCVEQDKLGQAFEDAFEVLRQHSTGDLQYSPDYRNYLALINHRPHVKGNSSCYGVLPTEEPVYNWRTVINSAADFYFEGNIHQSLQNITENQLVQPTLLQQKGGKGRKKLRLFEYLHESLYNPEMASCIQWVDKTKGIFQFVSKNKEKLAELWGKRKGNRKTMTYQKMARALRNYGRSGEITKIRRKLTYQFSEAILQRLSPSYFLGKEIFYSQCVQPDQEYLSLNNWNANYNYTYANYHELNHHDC
In short: as §1

[14] = target: ELF4 (Homo sapiens, UniProt Q99607 1-663); settings: protein: recombinant; tags: N-terminal GST; dsDNA, one strand shown
In short: as §1

[15] = target: T9, ELK4 (Homo sapiens, UniProt P28324-2 1-405); settings: protein: recombinant; tags: N-terminal GST; dsDNA, one strand shown
T9 sequence: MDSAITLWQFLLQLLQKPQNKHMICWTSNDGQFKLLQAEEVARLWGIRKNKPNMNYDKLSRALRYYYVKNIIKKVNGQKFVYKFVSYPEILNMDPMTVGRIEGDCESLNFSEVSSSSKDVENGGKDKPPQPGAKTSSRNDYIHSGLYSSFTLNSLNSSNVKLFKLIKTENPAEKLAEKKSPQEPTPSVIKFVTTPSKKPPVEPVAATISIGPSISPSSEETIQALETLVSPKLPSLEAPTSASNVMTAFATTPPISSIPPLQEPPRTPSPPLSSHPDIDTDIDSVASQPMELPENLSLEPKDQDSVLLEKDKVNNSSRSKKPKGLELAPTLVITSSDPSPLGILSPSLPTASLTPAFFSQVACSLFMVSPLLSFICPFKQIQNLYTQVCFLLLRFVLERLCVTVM
In short: as §1

[16] = target: T10, ETV2 (Homo sapiens, UniProt O00321 1-342); settings: protein: recombinant; tags: N-terminal GST; dsDNA, one strand shown
T10 sequence: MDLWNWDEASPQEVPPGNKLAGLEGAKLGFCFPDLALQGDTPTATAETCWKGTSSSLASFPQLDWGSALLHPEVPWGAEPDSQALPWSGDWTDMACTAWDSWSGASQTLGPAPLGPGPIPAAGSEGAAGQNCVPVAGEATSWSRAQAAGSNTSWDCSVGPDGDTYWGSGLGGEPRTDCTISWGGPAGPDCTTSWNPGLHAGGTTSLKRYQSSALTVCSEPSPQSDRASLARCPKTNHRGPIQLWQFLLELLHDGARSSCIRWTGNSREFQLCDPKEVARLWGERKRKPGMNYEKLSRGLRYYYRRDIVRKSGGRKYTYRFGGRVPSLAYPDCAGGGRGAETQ
In short: as §1

[17] = target: T11, ELF3 (Homo sapiens, UniProt P78545 1-371); settings: protein: recombinant; tags: N-terminal GST; dsDNA, one strand shown
T11 sequence: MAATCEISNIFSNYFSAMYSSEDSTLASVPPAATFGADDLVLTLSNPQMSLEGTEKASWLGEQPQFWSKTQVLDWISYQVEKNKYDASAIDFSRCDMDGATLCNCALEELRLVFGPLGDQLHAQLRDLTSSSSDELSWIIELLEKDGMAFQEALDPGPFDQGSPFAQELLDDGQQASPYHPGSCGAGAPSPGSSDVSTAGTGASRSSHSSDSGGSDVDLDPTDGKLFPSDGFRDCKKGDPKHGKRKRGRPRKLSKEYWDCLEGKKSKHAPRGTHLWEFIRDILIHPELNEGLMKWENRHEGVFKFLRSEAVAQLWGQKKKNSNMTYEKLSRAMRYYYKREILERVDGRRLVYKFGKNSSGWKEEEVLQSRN
In short: as §1

[18] = target: CRX (Homo sapiens, UniProt O43186 1-299); settings: protein: recombinant; tags: N-terminal GST; dsDNA, one strand shown
In short: as §1

[19] = target: ETV1 (Homo sapiens, UniProt P50549 1-477); settings: protein: recombinant; tags: N-terminal GST; dsDNA, one strand shown
In short: as §1

Sequence of ETV1 (P50549 whole entry): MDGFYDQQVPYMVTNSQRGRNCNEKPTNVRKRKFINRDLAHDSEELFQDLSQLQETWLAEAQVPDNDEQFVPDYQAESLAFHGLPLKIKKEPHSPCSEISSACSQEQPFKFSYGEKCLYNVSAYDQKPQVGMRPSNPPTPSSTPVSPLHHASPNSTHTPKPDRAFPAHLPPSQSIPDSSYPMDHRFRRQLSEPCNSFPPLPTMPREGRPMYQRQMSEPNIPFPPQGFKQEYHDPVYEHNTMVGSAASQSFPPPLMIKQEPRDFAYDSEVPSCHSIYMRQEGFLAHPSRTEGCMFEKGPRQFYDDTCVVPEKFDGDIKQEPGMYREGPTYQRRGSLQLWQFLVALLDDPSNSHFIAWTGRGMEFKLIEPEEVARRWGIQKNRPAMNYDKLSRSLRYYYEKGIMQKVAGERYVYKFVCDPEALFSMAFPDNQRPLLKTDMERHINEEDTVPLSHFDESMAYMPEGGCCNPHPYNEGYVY
Sequence of HSF1 (Q00613 whole entry): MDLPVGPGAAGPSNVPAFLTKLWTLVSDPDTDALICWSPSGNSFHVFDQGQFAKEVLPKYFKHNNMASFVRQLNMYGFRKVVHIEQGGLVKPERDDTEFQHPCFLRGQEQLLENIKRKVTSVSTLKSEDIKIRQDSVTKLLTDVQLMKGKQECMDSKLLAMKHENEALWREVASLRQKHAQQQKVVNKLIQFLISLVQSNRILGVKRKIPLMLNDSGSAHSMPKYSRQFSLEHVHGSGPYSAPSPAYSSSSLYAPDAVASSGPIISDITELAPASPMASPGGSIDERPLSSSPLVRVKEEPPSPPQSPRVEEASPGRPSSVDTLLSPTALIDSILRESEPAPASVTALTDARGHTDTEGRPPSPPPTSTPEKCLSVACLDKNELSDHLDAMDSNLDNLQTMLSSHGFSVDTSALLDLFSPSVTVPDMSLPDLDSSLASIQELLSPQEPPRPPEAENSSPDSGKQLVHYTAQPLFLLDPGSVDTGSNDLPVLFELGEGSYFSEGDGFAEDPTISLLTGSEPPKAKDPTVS
Sequence of SPIB (Q01892 whole entry): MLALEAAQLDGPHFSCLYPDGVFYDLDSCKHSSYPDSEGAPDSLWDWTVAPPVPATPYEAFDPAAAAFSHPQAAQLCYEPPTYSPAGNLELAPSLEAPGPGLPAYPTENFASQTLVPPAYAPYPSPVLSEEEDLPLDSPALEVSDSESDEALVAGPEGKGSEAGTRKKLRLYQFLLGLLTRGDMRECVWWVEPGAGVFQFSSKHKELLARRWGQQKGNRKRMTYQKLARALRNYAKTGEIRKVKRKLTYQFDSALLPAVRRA
Sequence of ELF4 (Q99607 whole entry): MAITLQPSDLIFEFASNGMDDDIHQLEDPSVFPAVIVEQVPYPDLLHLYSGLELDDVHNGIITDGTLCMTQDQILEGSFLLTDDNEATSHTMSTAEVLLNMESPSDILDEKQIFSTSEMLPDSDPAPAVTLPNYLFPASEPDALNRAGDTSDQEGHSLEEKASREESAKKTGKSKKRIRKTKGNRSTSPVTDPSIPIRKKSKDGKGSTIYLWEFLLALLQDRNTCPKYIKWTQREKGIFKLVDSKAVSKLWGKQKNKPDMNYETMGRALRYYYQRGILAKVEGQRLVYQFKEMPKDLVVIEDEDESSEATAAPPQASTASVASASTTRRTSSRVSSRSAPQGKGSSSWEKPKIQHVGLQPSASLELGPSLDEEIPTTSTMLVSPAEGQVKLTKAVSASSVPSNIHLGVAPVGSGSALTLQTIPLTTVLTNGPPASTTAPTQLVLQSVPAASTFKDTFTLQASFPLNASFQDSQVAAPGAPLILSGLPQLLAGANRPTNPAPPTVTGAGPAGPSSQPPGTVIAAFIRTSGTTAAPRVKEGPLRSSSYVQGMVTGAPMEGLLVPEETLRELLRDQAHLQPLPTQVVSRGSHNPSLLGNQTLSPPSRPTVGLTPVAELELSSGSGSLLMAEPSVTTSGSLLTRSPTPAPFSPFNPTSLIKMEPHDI
Sequence of ELF1 (P32519 whole entry): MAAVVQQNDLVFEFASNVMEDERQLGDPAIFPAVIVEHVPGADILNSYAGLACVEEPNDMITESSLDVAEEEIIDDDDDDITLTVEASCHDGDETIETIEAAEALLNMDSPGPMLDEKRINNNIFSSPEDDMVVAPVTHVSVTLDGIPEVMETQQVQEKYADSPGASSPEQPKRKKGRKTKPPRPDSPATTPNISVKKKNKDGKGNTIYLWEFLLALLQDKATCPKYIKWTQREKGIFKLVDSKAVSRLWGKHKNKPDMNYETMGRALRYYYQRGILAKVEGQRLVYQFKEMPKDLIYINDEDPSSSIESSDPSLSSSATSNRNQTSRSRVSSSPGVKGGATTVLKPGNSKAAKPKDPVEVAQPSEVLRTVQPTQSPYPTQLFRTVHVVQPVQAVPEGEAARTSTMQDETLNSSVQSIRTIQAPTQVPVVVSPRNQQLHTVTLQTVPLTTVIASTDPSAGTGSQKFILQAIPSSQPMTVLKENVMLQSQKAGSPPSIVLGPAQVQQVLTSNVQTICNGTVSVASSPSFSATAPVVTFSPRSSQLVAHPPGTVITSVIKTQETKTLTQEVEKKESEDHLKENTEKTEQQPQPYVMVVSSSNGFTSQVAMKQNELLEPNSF
Sequence of CRX (O43186 whole entry): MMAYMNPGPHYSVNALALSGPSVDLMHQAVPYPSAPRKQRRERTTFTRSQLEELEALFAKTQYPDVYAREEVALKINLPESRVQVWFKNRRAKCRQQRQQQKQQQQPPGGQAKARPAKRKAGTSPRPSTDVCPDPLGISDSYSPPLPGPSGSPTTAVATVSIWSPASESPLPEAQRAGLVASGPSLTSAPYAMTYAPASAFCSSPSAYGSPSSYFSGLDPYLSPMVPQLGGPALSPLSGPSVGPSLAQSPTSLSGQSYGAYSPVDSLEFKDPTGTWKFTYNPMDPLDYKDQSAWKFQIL
Sequence of ETV5 (P41161 whole entry): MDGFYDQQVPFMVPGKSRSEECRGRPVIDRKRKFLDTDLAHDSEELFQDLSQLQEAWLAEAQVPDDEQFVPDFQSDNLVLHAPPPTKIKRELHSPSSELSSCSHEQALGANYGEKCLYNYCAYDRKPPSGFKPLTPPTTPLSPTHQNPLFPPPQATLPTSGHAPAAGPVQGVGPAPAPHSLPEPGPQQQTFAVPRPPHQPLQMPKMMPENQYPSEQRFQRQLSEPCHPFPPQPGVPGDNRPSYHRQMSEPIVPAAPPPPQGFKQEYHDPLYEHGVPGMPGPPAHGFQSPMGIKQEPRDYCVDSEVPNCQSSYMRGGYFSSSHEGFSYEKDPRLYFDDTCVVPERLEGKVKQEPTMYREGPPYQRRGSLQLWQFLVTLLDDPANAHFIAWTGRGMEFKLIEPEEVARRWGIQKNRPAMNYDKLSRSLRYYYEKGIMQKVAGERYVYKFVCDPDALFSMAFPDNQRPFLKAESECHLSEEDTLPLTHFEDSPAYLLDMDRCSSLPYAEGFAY

TCCAAA
binding signal [1]: 1.08 fold enrichment (6-mer frequency, TF over GST control)
binding signal [2]: 1.18 fold enrichment (6-mer frequency, TF over GST control)
binding signal [3]: 1.31 fold enrichment (6-mer frequency, TF over GST control)
binding signal [4]: 1.19 fold enrichment (6-mer frequency, TF over GST control)
binding signal [5]: 1.18 fold enrichment (6-mer frequency, TF over GST control)
binding signal [6]: 1.1 fold enrichment (6-mer frequency, TF over GST control)
binding signal [7]: 1.12 fold enrichment (6-mer frequency, TF over GST control)
binding signal [8]: 1.17 fold enrichment (6-mer frequency, TF over GST control)
binding signal [9]: 1.17 fold enrichment (6-mer frequency, TF over GST control)
binding signal [10]: 1.18 fold enrichment (6-mer frequency, TF over GST control)
binding signal [11]: 1.12 fold enrichment (6-mer frequency, TF over GST control)
binding signal [12]: 1.3 fold enrichment (6-mer frequency, TF over GST control)
binding signal [13]: 1.11 fold enrichment (6-mer frequency, TF over GST control)
binding signal [14]: 1.25 fold enrichment (6-mer frequency, TF over GST control)
binding signal [15]: 1.17 fold enrichment (6-mer frequency, TF over GST control)
binding signal [16]: 1.01 fold enrichment (6-mer frequency, TF over GST control)
binding signal [17]: 1.16 fold enrichment (6-mer frequency, TF over GST control)
binding signal [18]: 1.26 fold enrichment (6-mer frequency, TF over GST control)
binding signal [19]: 1.1 fold enrichment (6-mer frequency, TF over GST control)
